Source: PubChem (The Scripps Research Institute Molecular Screening Center)
sPLA2-III inh: human group III sPLA2 inhibitors, primary screen, biochemical, QFRET, BODIPY PC-A2 liposome substrate | AID 743126, 2013 | hit rate 0.56% among 370,000 | inhibition, % at 12.2 µM | QFRET BODIPY PC-A2 liposome hydrolysis, fluorescence;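 active = inhibition above mean plus 3 SD of compounds lying within the high and low control bounds, cut at about 19% in these data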;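 note: 0% = median of test compound wells and 100% = no enzyme DMSO wells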
Target sequence (Q9NZ20 whole entry, looked up): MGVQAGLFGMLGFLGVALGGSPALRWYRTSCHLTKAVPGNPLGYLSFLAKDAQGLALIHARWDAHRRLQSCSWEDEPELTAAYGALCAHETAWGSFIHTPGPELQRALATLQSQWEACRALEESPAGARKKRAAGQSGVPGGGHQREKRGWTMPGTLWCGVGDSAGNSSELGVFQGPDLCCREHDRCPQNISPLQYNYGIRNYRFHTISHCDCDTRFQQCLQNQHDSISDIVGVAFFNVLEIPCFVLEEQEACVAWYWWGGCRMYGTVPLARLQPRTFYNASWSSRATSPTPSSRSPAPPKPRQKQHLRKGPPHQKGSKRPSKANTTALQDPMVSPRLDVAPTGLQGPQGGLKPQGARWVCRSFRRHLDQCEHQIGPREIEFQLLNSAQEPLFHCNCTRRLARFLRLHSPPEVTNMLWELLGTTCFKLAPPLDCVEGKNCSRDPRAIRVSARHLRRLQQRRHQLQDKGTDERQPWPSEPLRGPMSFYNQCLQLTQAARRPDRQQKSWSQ
bovine MsrA act: bovine MsrA enzyme activators, primary screen, biochemical, absorbance, HTS. Methionine sulfoxide reductase A (Bos taurus). purified bovine MsrA, absorbance read-out. activation, % at 10.6 µM. hit rate 0.3% among 360,000. AID 602163, 2012; in the data active = activation above about 7.5%;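 note: 0% = vehicle and 100% = reference activator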
MsrA inhibitor: bovine MsrA enzyme inhibitors, primary screen, biochemical, absorbance, HTS. Methionine sulfoxide reductase A (Bos taurus). purified bovine MsrA, absorbance read-out. inhibition, % at 15.5 µM. hit rate 0.75% among 360,000. AID 651718, 2012;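 note: 0% = vehicle wells with enzyme and 100% = reference inhibitor wells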
rCAG RNA binder: binders of r(CAG) RNA repeats, primary screen, biochemical, fluorescence; inhibition, % at 3 µM; hit rate 1.3% among 370,000; r(CAG) RNA repeat, TO-PRO-1 dye displacement fluorescence;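 active = inhibition above the plate cutoff, the mean of all test compounds on that plate plus 3 SD, cut at about 35% in these data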;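 note: 0% = DMSO alone and 100% = 100 µM mitoxantrone as full dye displacement; higher means more dye released from RNA so lower well fluorescence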
MsrA inh confirm: bovine MsrA inhibitors, retest, confirmation, biochemical, absorbance, HTS | shares compounds with MsrA inhibitor | purified bovine MsrA, absorbance read-out | inhibition, % at 15.5 µM | hit rate 41% among 2,300 | AID 651822, 2012;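 note: coupled to thioredoxin reductase with NADPH and selenocystamine and DMSO as substrate; 0% = vehicle only and 100% = full effect of reference inhibitor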
* marks the source's active call; other numbers are inactive results; nt = no result given. Rows were chosen to be rich in hits. Some 2.8% of all compounds tested hit in one or more screens of this group. Cut-off read from the data, not from the text of the source, unless noted: active = inhibition above about 4.5%; inactive = the rest.

SMILES	sPLA2-III inh	bovine MsrA act	MsrA inhibitor	rCAG RNA binder	MsrA inh confirm
COc1cc(OC)cc(-c2c(C#Cc3ccsc3)c3cc(-c4cc(OC)c(OC)c(OC)c4)ccc3n2C)c1	6.8	-6.2	0.1	7.7	nt
Cc1ccc(/C=N/NC(=O)c2cccc([N+](=O)[O-])c2)o1	0.6	-3.2	5.2*	-0.2	4.9*
CCN(CC(=O)Nc1ccc(OC)cc1)C(=O)c1cc(S(=O)(=O)N2CCOCC2)ccc1N1CCCC1	-7.2	-6.5	-0.1	-0.1	nt
O=C(Nc1nc(-c2ccccc2)c(C(=O)c2ccccc2)s1)c1ccc(S(=O)(=O)N2CCCCC2)cc1	-7.0	-0.1	-1.2	2.4	nt
O=C(Nc1cccc2c1CCCC2)c1cc([N+](=O)[O-])ccc1Cl	0.0	4.0	1.4	2.7	nt
CCC(=O)OCCNc1cc(Sc2nc3ccccc3[nH]2)c2nonc2c1[N+](=O)[O-]	-6.1	-16.7	5.0*	11.9	1.6
O=C(O)c1ccc(NS(=O)(=O)c2ccc(NC(=O)c3ccccc3Cl)cc2)cc1	1.0	-0.9	0.3	2.7	nt
Cc1cc(=O)[nH]c(N/N=C/c2sccc2C)n1	1.5	-4.2	4.8*	0.0	5.3*
C(=N\N=C\c1cccs1)/c1cccs1	3.5	-0.7	5.1*	0.5	4.7*
O=C(O)CCC(=O)N1c2ccccc2NC2=C(C(=O)CC(c3ccc(F)cc3)C2)C1c1ccc([N+](=O)[O-])o1 (configuration not stated)	-4.2	-3.7	7.0*	19.5	4.6*
COc1cccc(NC(=O)COc2ccccc2C(N)=O)c1	3.5	-1.2	-0.4	3.4	nt
N/C(=N\N=C\c1ccc(O)cc1)c1nonc1N	2.2	-2.2	6.4*	1.9	3.7
COc1ccc(C=CC(C)=NNC(=O)c2ccncc2)cc1	-0.5	-3.6	5.3*	0.4	6.0*
COc1ccc(/C=C(/NC(=O)c2ccccc2)C(=O)N/N=C/c2ccc3c(c2)OCO3)cc1OC	0.5	-5.1	6.4*	9.3	5.1*
O=C(O)c1cccc(NC(=S)NC(NC(=O)c2ccccc2[N+](=O)[O-])C(Cl)(Cl)Cl)c1 (configuration not stated)	-8.1	-4.9	-0.4	19.7	nt
COc1ccc(/C=C(\NC(=O)/C=C/c2ccco2)C(=O)NCCc2nc3ccccc3[nH]2)cc1	-20.8	-17.1	2.6	4.2	nt
COC(=O)[C@]12C[C@H](CC(=O)NCc3ccc(C)o3)C(=O)N(CCC3=CCCCC3)C1=C[C@H](C(C)C)O[C@@H]2C1CC1	-8.2	nt	nt	5.9	nt
COc1ccc(N2C(=O)/C(=C/N(C)C)NC2=S)cc1	0.8	-3.8	7.3*	1.4	5.8*
CC(C)C1S/C(=N/N=C/c2cccs2)NC1=O (configuration not stated)	-3.8	-8.1	6.8*	5.9	3.5
O=C(COc1ccccc1[N+](=O)[O-])N(Cc1ccccc1)c1ccccn1	6.1	-3.0	7.3*	-0.1	2.3
CN(C)/C=C1/NC(=S)NC1=O	3.2	-3.2	5.5*	-0.6	6.7*
Cc1c(C)c2c(OCC(=O)O)cc3c(c2oc1=O)CCC(C)(C)O3	-1.1	-1.9	1.5	5.4	nt
O=c1ccn(Cc2ccccc2)c2ccccc12	1.4	-3.8	0.8	-0.1	nt
CC1(C(=O)NS(=O)(=O)c2ccc3c(c2)CCO3)CCN1C(=O)CCc1ccc(Cl)cc1Cl (configuration not stated)	-1.6	-0.9	1.8	30.2	nt
CC(C)Sc1nnc(SCC(=O)N(C)C2CCS(=O)(=O)C2)s1 (configuration not stated)	4.0	-1.7	0.6	0.4	nt
SMILES	sPLA2-III inh	bovine MsrA act	MsrA inhibitor	rCAG RNA binder	MsrA inh confirm
CC1(c2ccccc2)NC(=O)N(CC(=O)Nc2cccc(/C=C/c3ccccn3)c2)C1=O (configuration not stated)	-46.1	-10.9	0.6	-0.7	nt
COc1ccc(/C=C(/NC(=O)c2ccccc2)C(=O)N/N=C/c2cccs2)cc1OC	-4.1	-7.4	4.8*	6.8	6.0*
CCN1CCCC1CNC(=O)Cn1nc(C)n2c(cc3cc(F)ccc32)c1=O (configuration not stated)	8.4	-7.9	25.0*	1.9	0.4
COc1ccccc1CCNC(=O)c1ccc(C)o1	4.6	-1.2	-0.3	0.8	nt
Cc1ccccc1NC1=C/C(=N\S(=O)(=O)c2cccs2)c2ccccc2C1=O	-11.2	-5.6	16.0*	8.3	29.3*
Cc1cccc(NC(=S)NNC(=O)CCn2nc(C)c([N+](=O)[O-])c2C)c1	16.7	-11.8	1.1	3.3	nt
CCc1nc2ccc(C(=O)NCc3ccc(OC)cc3)cn2c1N(C)CCC(C)C	7.8	-0.3	-1.4	3.4	nt
O=S(=O)(Nc1nc2ccccc2nc1OCC(F)(F)F)c1cccs1	-16.0	-1.8	4.9*	16.2	0.7
Cc1ccccc1-n1ncc2c([N+](=O)[O-])cc([N+](=O)[O-])cc21	8.0	1.1	5.6*	-1.2	2.8
Cc1ccc(/C=C(\C#N)C(=O)Nc2c(C)cccc2C)s1	-9.5	-4.3	7.1*	0.0	6.1*
CCOC(=O)C1=C(C)N=c2s/c(=C/c3ccccc3)c(=O)n2C1c1ccc(OC)c(OC)c1 (configuration not stated)	0.5	-2.9	0.1	-1.3	nt
CC1CCCN(CCCNC(=O)c2coc3nc4ccccc4nc23)C1 (configuration not stated)	0.3	0.7	0.4	2.8	nt
COc1cc(/C=N/Nc2cc(C)nc(N)n2)ccc1O	-1.5	0.1	6.8*	2.1	5.2*
CCOC(=O)NN1C(=O)c2ccccc2NC1c1ccc(N(C)C)cc1 (configuration not stated)	-5.0	-4.0	2.9	-1.3	nt
CCOC(=O)C(=O)N/N=C/c1ccc(F)cc1	-1.1	3.7	-0.4	-0.5	nt
CC(Oc1ccccc1)C(=O)N=Nc1c(O)[nH]c2ccc([N+](=O)[O-])cc12 (configuration not stated)	-1.6	2.1	2.9	20.9	nt
CCCCOc1cccc(C2C(C(=O)c3ccc(C)o3)=C(O)C(=O)N2c2nnc(C)s2)c1 (configuration not stated)	-8.7	-11.0	-0.7	15.1	nt
Cc1nc(N2CCN(Cc3ccc4c(c3)OCO4)CC2)c2oc3ccccc3c2n1	-5.6	-3.7	9.9*	3.8	0.2
O=[N+]([O-])c1c(Nc2ccccc2O)cc(N2CCOCC2)c2nonc12	-28.2	-5.6	18.0*	2.4	24.3*
CSC1=NSC2=NC(=O)/C(=C\c3coc4ccccc4c3=O)C(=N)N12	-48.1	-1.7	1.7	-213.3	nt
COCc1cc(C)nc(N/N=C/c2ccc(-c3cc(C(=O)O)ccc3Cl)o2)c1C#N	1.4	nt	5.3*	6.8	1.4
Cn1cnc([N+](=O)[O-])c1S(=O)(=O)c1cccc(Cl)c1	5.3	-4.0	-0.5	-2.9	nt
O=C(COc1cccc2ccccc12)N/N=C/c1ccccc1OCc1ccc(C(=O)O)cc1	1.5	-4.3	1.3	3.0	nt
O=C(N/N=C/c1sc(N2CCOCC2)nc1-c1ccccc1)c1ccccc1O	-9.6	-5.9	6.5*	13.8	5.1*
